In the library only some 7.5% were active in any assay of this set; here they are far more common.
Rab9 promoter act: activators of Rab9 promoter | Huh7 Rab9 promoter-luciferase reporter, luminescence, 24 h | Potency, µM (doses to about 9.22 µM), for the others: top-dose activation, negative = inhibition, usual class: activators | hit rate 2.8% among 320,000; note: % of control where 0% means no effect; nearly all actives have a fitted effect of over 60% in size
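Huh7 cells stably carrying a Rab9 promoter-luciferase reporter, 1500 cells per well in OP-MEM I with 10% FBS, treated with compound 24 hours at 37C. Luciferase activity read by luminescence after 10 minutes with Amplite reagent.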
ELG1 genotoxic: induces genotoxicity in HEK293T cells with luciferase-tagged ELG1. HEK293T ELG1-luciferase reporter, luminescence, 16 h. AID 504466. hit rate 1.3% among 330,000. Potency, µM (titrated, usually from 46 µM), inactives show at the highest dose activity change, positive = activation, hits mostly activators; note: % of control where 0% means no effect; nearly all actives have a fitted effect of over 60% in size
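16 hr compound incubation (37 °C, 5% CO2) of HEK293T cells carrying luciferase-tagged ELG1; luciferase then measured by ONE-Glo luminescence after 30 min at RT.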
NPC1 prom act: activates the NPC1 promoter; Huh7 NPC1 promoter luciferase reporter, 24 h; Potency, µM (titrated, usually from 9.22 µM), inactives show at the top dose activation, most hits filed as activators; hit rate 2.4% among 320,000; AID 485313; note: % of control where 0% means no effect; nearly all actives have a fitted effect of over 60% in size
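Luminescence read-out of NPC1 promoter-driven luciferase in stably transfected Huh7 cells; compounds delivered in DMSO and left 24 h at 37C, 5% CO2, qHTS titration format.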
FLuc counter: inhibits or activates purified firefly luciferase, miR-21 counter-screen; purified FLuc, Km substrates, luminescence inhibition; hit rate 6.9% among 360,000; Potency, µM (highest dose often 57.5 µM), for the others: top-dose activity change, negative = inhibition, usual class: inhibitors; P08659;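 note: plate controls were vehicle for no effect and reference inhibitor for full effect; nearly all actives have a fitted effect of over 55% in size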
Target sequence (P08659 whole entry, looked up): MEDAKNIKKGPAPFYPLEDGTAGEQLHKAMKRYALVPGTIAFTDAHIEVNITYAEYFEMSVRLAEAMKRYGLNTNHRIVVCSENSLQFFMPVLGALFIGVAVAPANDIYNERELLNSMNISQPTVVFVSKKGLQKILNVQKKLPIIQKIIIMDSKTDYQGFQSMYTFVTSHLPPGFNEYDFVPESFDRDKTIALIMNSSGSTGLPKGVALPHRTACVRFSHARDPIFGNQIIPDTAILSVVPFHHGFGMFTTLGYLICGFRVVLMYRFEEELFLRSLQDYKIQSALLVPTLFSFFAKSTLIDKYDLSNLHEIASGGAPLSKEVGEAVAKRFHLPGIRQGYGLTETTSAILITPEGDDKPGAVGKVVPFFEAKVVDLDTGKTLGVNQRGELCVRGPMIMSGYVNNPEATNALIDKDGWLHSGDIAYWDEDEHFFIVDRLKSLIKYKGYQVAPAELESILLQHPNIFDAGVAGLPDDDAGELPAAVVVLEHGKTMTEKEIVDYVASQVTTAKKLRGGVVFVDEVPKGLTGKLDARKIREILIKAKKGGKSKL
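Purified P. pyralis luciferase (10nM final) with 10uM D-luciferin and 10uM ATP (Km levels) in 50mM Tris acetate pH 7.5, 10mM Mg acetate, 0.01% Tween-20, 0.05% BSA; qHTS 6-point titration, ~60 µM downward; luminescence read.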
SMN2 splice up: enhancers of SMN2 splice variant expression; HEK293 SMN2-luciferase splicing reporter, luminescence, 30-36 h; Potency, µM (top dose mostly 46.1 µM), inactives show at the top dose activity change, positive = activation, most hits filed as activators; hit rate 2.8% among 210,000; note: % of control where 0% means no effect; nearly all actives have a fitted effect of over 55% in size
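HEK293 cells carry an SMN2 […]–luciferase reporter in which exon 7 inclusion puts luciferase in frame. Cells were plated 10-12 h before compound addition, then incubated 30-36 h at 37C. ONE-Glo luminescence was read; sodium butyrate at 4.5 mM final served as control.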
KinaseGlo FLuc: blocks Kinase-Glo luciferase, a counter-screen artifact. Q27757. Kinase-Glo luciferase, ATP luminescence, 8 min. Potency, µM (top dose mostly 38.3 µM), for the others: at the highest dose activity change, negative = inhibition, actives largely listed as inhibitors. hit rate 0.28% among 200,000. AID 1379; note: % is set by controls: 0 for no effect and ±100 for the full control effect; nearly all actives have a fitted effect of over 60% in size
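Kinase-Glo luciferase light output from ATP and luciferin was measured with 10 uM ATP, within the enzyme's linear range. Buffer: 50 mM imidazole pH 7.2, 50 mM KCl, 7 mM MgCl2, 0.01% Tween 20, 0.05% BSA; luminescence read after 8 min at ambient temperature.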
* = called active by the depositor; ? = inconclusive; . = no result given; [ ] = another dose, or the depositor's remark. Calls come from the whole dose curve; as a rule, active = well fitted curve in the direction sought with a large enough effect; inconclusive = small, poorly fitted or top-dose-only effect, or another doubt; inactive = no such curve, though single readings can be large; an effect the other way counts as inactive or inconclusive. Potency is the fitted concentration of half-maximal effect.

SMILES	Rab9 promoter act	ELG1 genotoxic	NPC1 prom act	FLuc counter	SMN2 splice up	KinaseGlo FLuc
O=C(CCC1CCCC1)Nc1ccc(Br)cn1	2.2µM*	20%	?	-4%[2.3 µM]	?	3%
Cc1ccc(NC(=O)CSc2nnc3[nH]c(=O)cc(-c4ccccc4)n23)cc1Cl	.	.	.	0.67µM*	.	.
Cn1cc(S(=O)(=O)N2CCCCCC2)cc1C(=O)N1CCN(c2ccccc2F)CC1	.	.	.	5%	.	.
COC(=O)c1ccc(NC(=O)COc2cccc(-n3cnnn3)c2)cc1	-2%	2%	0%	-2%	.	.
COc1ccc(CC(=O)N/N=C(\C)c2cccnc2)cc1	3%	4%	-1%	2%	.	.
O=C(/C=C/c1ccc(Cl)cc1Cl)Nc1cccc(S(=O)(=O)NC2=NCCCCC2)c1	19%	6%	22%	2.4µM*	15%	0%
O=C(N/N=C/c1ccc[nH]1)c1c[nH]c2ccccc12	-60%	9%	-45%	15µM*	.	.
O=[N+]([O-])c1ccc(N/N=C/c2ccccc2)c(F)c1	?	?	?	11µM*	22µM*	-1%
O=C(CNC(=O)c1ccc(Cl)cc1)OCCCOC(=O)CNC(=O)c1ccc(Cl)cc1	2%	3%	1%	?	.	.
C=CCc1ccc(OCc2ccc(C(=O)Nc3ccc(NC(C)=O)cc3)o2)c(OC)c1	0.4µM*	12%	1.1µM*	?	2.8µM*	.
C=C(C)c1cccc(C(C)(C)NC(=O)NC2CC(C)(C)NC(C)(C)C2)c1	-1%	-3%	-2%	4%	11%	-5%
CCOc1ccc(N=C(/C(C(=O)C(=O)N2CCOCC2)=C(/O)c2ccccc2)c2ccccc2)cc1	?	?	4µM*	?	.	.
C(=N\N1CCN(c2ccccn2)CC1)/c1cccc2ccccc12	2%	-3%	2%	17µM*	.	.
c1ccc(-c2csc(N3CCSCC3)n2)cc1	?	0%	13%	24µM*	7%	-1%
Nc1cc(-c2ccc(Cl)cc2)nn1-c1ccccc1	3.2µM*	?	3.2µM*	6µM*	14µM*	-9%
Cc1nc2cc(NC(=O)Nc3nccs3)ccc2n1C	1.4µM*	2.6µM*	1.4µM*	4.3µM*	14µM*	?
CN(Cc1ccccc1)c1nnc(NC(=O)Nc2cccc(Br)c2)s1	.	.	.	-13%	.	.
COc1cc(NC(=O)CSc2nc(-c3ccccc3)no2)cc(OC)c1	.	.	.	1%	.	.
Cn1nnnc1SCc1ccc(C(=O)Nc2ccccc2F)cc1	?	?	?	?	2%	-18%
Cn1cccc1-c1cc2n(n1)CCC(=O)N2CCCC(=O)NCc1ccc(F)cc1	.	.	.	-2%	.	.
CCOc1cc(C(=O)N2CCCN(C)CC2)cc(OCC)c1OCC	-3%	-1%	7%	-1%	.	.
CCOc1cc(/C=C2/C(=O)NN(c3cccc(Cl)c3)C2=O)ccc1O	0%	-3%	0%	24µM*	.	.
O=C(Nc1ccc(-c2nc3ncccc3o2)cc1)c1ccco1	1.6µM*	?	2.5µM*	8.5µM*	?	0%
CCN(C(=O)CSc1n[nH]c(N)n1)c1cccc2ccccc12	.	5%	.	.	.	.
O=C(Nc1cccc(O)c1)c1ccc(NC(=O)c2cccs2)cc1	5%	?	?	15µM*	.	.
SMILES	Rab9 promoter act	ELG1 genotoxic	NPC1 prom act	FLuc counter	SMN2 splice up	KinaseGlo FLuc
CCN(C(=O)COC(=O)c1cc(-c2ccc3cc(OC)ccc3c2)nc2ccccc12)C1CCS(=O)(=O)C1 (stereo not given)	0.35µM*	12%	0.89µM*	0.85µM*	?	-16%
O=C(O)c1ccc(COc2ccc(Cl)cc2)o1	23%	?	30%	27µM*	11µM*	1%
CCOC(=O)c1ccccc1NC(=O)CSc1nc2ccccc2c(=O)n1CCCN1CCOCC1	.	-11%	.	.	.	.
O=C(c1cc(-c2ccc(O)cc2)on1)N1CCN(c2ccc(F)cc2)CC1	-1%	-3%	0%	?	.	.
COc1cc(/C=C2/C(=O)NN(c3ccc(Cl)cc3)C2=O)ccc1OC(=O)c1ccco1	-6%	9%	-4%	24µM*	8%	1%
Cc1cccc2cc(/C=C3\N=C(c4ccccc4)OC3=O)c(N3CCOCC3)nc12	0%	-2%	-5%	3%	-6%	-2%
COCCCN(C(=O)c1cc(Cl)nc2ccccc12)c1c(N)n(Cc2ccccc2)c(=O)[nH]c1=O	0%	0%	-2%	0%	.	.
COc1ccc(/C(C)=N/Nc2nc3ccccc3nc2C)cc1	6%	7%	4%	2.7µM*	.	.
CCOc1ccccc1NC(=O)c1ccc(F)c(S(=O)(=O)NCc2ccc3c(c2)OCO3)c1	.	.	.	5%	.	.
O=C(NC(=S)Nc1ccc(CN2CCOCC2)cc1)c1ccco1	?	?	20%	17µM*	.	.
CC(C)(C)OC(=O)N1CCC(c2c(C(=O)NC3CC3)cnn2-c2ccc(Cl)cc2)CC1	1%	0%	-1%	2%	.	.
O=C(COc1ccc(Cl)cc1Cl)NC(=O)N1CCOCC1	-5%	5%	-5%	21µM*	20%	-1%
O=C(NNC(=O)c1ccc(O)cc1O)c1ccc(Cl)cc1	5%	?	14%	?	14%	2%
CN(C)S(=O)(=O)c1ccc(C(=O)NCc2nnc(SCC(=O)NCc3ccco3)o2)cc1	18%	1%	-2%	4%	.	.
Cc1ccc(SCC(=O)NNC(=O)CNC(=O)c2ccccc2F)cc1	.	0%	.	.	.	.
COC(=O)c1ccccc1NC(=O)c1cccc(COc2ccccc2Cl)c1	0.45µM*	?	?	17µM*	11µM*	-1%
CCN1C(=O)/C(=C2\SC(N3CCOCC3)=NC2=O)c2ccccc21	26%	3%	18%	11µM*	.	.
COc1cc(OC)c(NC(=O)Cn2cnc3sc(C)c(S(=O)(=O)N4CCN(C)CC4)c3c2=O)cc1Cl	.	.	.	-1%	-4%	.
Cc1nncn1-c1ccc(C(=O)Nc2cc(F)ccc2F)cc1	.	.	.	0%	.	.
COc1ccc2oc(-c3ccccc3)c(C(=O)O)c2c1	-4%	5%	-1%	-5%	.	.
O=C(CSc1ccc2nnc(CCNC(=O)c3ccccc3)n2n1)Nc1ccccc1	1%	2%	-3%	-2%	-17%	11%
Cc1noc(C)c1C(=O)Nc1sc(C)c(-c2ccccc2)c1C#N	-3%	-26%	-1%	-2%	-117%	-3%
CC(=O)Nc1ccc2c(c1)CCCC2	7%	3%	3%	-14%	.	.
O=C(Nc1cccc(Cl)c1)c1ccccc1	?	16µM*	?	13µM*	.	.
CCc1cccc(NC(=O)C2CCCN(S(=O)(=O)c3cccnc3)C2)c1 (stereo not given)	-2%	-12%	-2%	-2%	.	.
CCOC(=O)c1ccc(NC(=O)CCc2nc(-c3ccc(C)cc3)no2)cc1	8%	23µM*	-2%	1%	-101%	2%
